The record followed here is PubChem BioAssay.

The test system of assay [1] is PRMT1 (protein arginine N-methyltransferase 1). Description: PRMT1 binders on small-molecule microarrays, primary screen, biochemical, small-molecule microarray, 635 nm fluorescence (AID 1088).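 Further: binding of Prmt1 protein to compounds spotted on small-molecule microarray slides.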 As to conditions: small-molecule microarray binding, higher = more signal.
Assay [2] in a line: yeast growth modulation, basal conditions, primary screen, YJM789 clinical isolate, OD600, 24 h (AID 1089).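 Further: growth of clinical yeast isolate S. cerevisiae YJM 789 seeded 1000 cells per well; test concentration not given here.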 As to conditions: S. cerevisiae YJM789 growth, higher = more signal, called active from +8 up or from −8 down.
A short description of assay [3]: fission yeast growth modulation, primary screen, strain 972, OD600, 24 h, no modulator (AID 1090).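 Further: basal condition with compound alone and no growth modifier present; test concentration not given here.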 The conditions noted are these: S. pombe 972 growth, higher = more signal, called active from +8 up or from −8 down.
Assay [4] can be described thus: S. cerevisiae growth modulation with rapamycin, primary screen, strain BY4716, OD600, 96 h (AID 1091). Further: test concentration not given here. The conditions noted are these: higher = more signal, called active from +8 up or from −8 down.
Assay [5] addresses Torsin-1A-interacting protein 2 (Homo sapiens) (UniProt Q8NFQ8). Kind of assay: LULL1 binders on small-molecule microarray, primary screen, cell lysate, human LULL1 lysate, 635/667 nm fluorescence (AID 1092).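 Further: probe is lysate of COS7 cells overexpressing human LULL1; score merges per-feature 667 nm fluorescence with signal-to-noise.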 As to conditions: hLULL1 lysate binding, 635 nm fluorescence, higher = more signal.
A short description of assay [6]: E. coli growth modulation, two-sided OD650, primary screen, E. coli filamentation project, strain DRC41, 24 h (AID 1093).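 Further: MC1000 strain lacking acrAB efflux and sulA so SOS filamentation is blocked; test concentration not given here.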 The conditions noted are these: OD650, 24 h, higher = more signal, called active from +8 up or from −8 down.
The nature of assay [7]: small-molecule microarray binders of probe aLefty2, primary screen, biochemical, biotinylated probe, 635/667 nm fluorescence (AID 1094).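 Further: score merges spot fluorescence near 667 nm with spot signal-to-noise ratio.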 The conditions noted are these: higher = more signal.
Assay [8] has as its system Noggin (protein binding on small-molecule microarray). Kind of assay: Noggin binders on small-molecule microarray, primary screen, biochemical, 635/667 nm fluorescence (AID 1095).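 Further: score merges 667 nm feature fluorescence with signal to noise over triplicate slides.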 The conditions noted are these: 635 nm fluorescence, higher = more signal.
Assay [9] concerns the target Neurogenic locus notch homolog protein 3 (Homo sapiens) (UniProt Q9UM47). Description: NOTCH3 binders on small-molecule microarray, primary screen, biochemical, 635/667 nm fluorescence (AID 1096). The conditions noted are these: NOTCH3 binding, 635 nm fluorescence, higher = more signal.
Assay [10] is described as follows: small-molecule microarray binders of probe aEGFR, primary screen, biochemical, biotinylated probe, 635/667 nm fluorescence (AID 1097).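 Further: probe is a biotinylated anti-EGFR antibody binding compounds printed on slides; score combines fluorescence near 667 nm and signal to noise of each spot.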 As to conditions: higher = more signal.
The test system of assay [11] is Plasmodium falciparum Sir2 (PF13_0152, Sir2A). Description: pfSir2 binders on small-molecule microarrays, primary screen, biochemical, small-molecule microarray, 635 nm fluorescence (AID 1098).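 Further: score merges spot fluorescence intensity with its signal-to-noise ratio.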 As to conditions: small-molecule microarray binding, fluorescence 635 nm; higher = more signal.
The nature of assay [12]: small-molecule microarray binders of probe aDKK1, primary screen, biochemical, biotinylated probe, 635/667 nm fluorescence (AID 1099).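 Further: score merges 667nm spot fluorescence with signal to noise across triplicate slides; reference of the scale not given here.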 The conditions noted are these: higher = more signal.
The nature of assay [13]: small-molecule microarray binders of probe aCHRDL2, primary screen, biochemical, biotinylated probe, 635/667 nm fluorescence (AID 1100). The conditions noted are these: higher = more signal.
The nature of assay [14]: splicing luciferase reporter signal modulators, primary screen, spliceosome inhibition project, cell-based, HEK293, splice +/- reporter (AID 1101).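 Further: HEK293 cells carrying a splicing-competent luciferase reporter gene; test concentration not given here.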 The conditions noted are these: luminescence, 24 h, higher = more signal, called active from +8 up or from −8 down.
In assay [15] the target is Fibroblast growth factor 10 (Homo sapiens) (UniProt O15520). Description: FGF10 binders on small-molecule microarrays, primary screen, biochemical, small-molecule microarray, 635 nm fluorescence (AID 1102). As to conditions: FGF10 binding, fluorescence 635 nm, higher = more signal.
The test system of assay [16] is glycogen synthase kinase-3 (GSK3A per assay name; protocol says GSK3B). Kind of assay: GSK3 binders on small-molecule microarrays, primary screen, biochemical, small-molecule microarray, 635 nm fluorescence, GSK3A (AID 1103). Further: the record names both GSK3A and GSK3B. The conditions noted are these: small-molecule microarray binding, fluorescence 635 nm; higher = more signal.
For assay [17], the target named is Epidermal growth factor receptor (Homo sapiens) (UniProt P00533). Kind of assay: EGFR binders on small-molecule microarrays, primary screen, biochemical, small-molecule microarray, 635 nm fluorescence (AID 1104).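 Further: score merges 667 nm emission intensity with spot signal to noise over triplicate slides.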 The conditions noted are these: EGFR binding, higher = more signal.
The target of assay [18] is Follistatin-related protein 3 (Homo sapiens) (UniProt O95633). Kind of assay: FSTL3 binders on small-molecule microarrays, primary screen, biochemical, small-molecule microarray, 635 nm fluorescence (AID 1105).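 Further: score merges emission near 667 nm and signal to noise per printed spot across three slides.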 As to conditions: FSTL3 binding, higher = more signal.
Assay [19] deals with Dickkopf-related protein 1 (Homo sapiens) (UniProt O94907). Description: DKK1 binders on small-molecule microarrays, primary screen, biochemical, small-molecule microarray, 635 nm fluorescence scan (AID 1106).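 Further: score merges emission near 667 nm with signal to noise over three replicate slides.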 The conditions noted are these: DKK1 binding, higher = more signal.
Assay [20] concerns Inhibin beta A chain (activin A). Description: INHBA (activin A) binders on microarrays, primary screen, biochemical, small-molecule microarray, 635 nm fluorescence scan (AID 1107).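 Further: mouse activin A protein probed at 4.33 µg/mL on printed slides; score merges bound-protein fluorescence near 667 nm with spot signal-to-noise.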 The conditions noted are these: small-molecule microarray binding, higher = more signal.

The source made the active and inactive calls.

Fibroblast growth factor 10 (Homo sapiens), sequence (O15520 whole entry, looked up): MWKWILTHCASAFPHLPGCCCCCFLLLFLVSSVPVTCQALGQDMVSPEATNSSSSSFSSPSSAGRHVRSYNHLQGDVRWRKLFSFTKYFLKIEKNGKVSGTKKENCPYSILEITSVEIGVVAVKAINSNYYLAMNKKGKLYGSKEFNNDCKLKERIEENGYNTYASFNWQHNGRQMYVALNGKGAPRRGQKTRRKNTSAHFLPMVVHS
Follistatin-related protein 3 (Homo sapiens), sequence (O95633 whole entry, looked up): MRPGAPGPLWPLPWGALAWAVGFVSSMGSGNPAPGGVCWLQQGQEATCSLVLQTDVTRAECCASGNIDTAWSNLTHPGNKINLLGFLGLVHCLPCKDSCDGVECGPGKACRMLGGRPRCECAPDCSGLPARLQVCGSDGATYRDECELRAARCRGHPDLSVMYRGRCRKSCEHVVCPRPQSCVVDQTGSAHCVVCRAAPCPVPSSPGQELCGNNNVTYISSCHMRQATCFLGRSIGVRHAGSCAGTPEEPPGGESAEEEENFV
Epidermal growth factor receptor (Homo sapiens), sequence (P00533 whole entry, looked up): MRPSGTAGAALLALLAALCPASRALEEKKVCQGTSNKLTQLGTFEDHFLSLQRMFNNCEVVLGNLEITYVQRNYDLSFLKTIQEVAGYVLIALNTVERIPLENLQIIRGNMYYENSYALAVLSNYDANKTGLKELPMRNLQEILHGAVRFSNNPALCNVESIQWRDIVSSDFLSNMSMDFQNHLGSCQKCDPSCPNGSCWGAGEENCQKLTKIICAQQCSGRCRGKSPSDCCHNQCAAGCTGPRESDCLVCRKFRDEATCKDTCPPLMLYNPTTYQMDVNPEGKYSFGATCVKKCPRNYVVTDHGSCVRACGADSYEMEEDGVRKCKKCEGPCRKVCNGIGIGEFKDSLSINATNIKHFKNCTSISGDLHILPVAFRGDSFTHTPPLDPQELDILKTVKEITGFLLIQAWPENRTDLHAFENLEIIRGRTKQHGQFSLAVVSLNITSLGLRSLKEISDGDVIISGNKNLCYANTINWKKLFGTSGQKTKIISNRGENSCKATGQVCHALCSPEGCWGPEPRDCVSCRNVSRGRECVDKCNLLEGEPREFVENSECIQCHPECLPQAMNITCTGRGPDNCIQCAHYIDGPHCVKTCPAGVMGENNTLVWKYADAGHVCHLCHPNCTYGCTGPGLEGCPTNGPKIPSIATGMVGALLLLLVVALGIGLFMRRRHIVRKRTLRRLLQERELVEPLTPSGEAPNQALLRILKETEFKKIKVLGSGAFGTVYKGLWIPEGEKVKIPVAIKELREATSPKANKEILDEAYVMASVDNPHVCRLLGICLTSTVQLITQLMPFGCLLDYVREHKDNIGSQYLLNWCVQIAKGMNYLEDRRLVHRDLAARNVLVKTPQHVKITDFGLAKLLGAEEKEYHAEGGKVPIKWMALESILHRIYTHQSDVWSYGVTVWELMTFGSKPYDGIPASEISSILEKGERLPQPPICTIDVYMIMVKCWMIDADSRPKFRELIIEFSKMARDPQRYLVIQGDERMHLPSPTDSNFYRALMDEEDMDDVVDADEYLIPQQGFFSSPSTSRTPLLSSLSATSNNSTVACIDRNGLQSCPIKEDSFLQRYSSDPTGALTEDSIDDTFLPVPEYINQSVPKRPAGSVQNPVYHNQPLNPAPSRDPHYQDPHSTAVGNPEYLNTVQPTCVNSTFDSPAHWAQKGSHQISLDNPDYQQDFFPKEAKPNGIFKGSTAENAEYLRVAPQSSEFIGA
Neurogenic locus notch homolog protein 3 (Homo sapiens), sequence (Q9UM47 whole entry, looked up): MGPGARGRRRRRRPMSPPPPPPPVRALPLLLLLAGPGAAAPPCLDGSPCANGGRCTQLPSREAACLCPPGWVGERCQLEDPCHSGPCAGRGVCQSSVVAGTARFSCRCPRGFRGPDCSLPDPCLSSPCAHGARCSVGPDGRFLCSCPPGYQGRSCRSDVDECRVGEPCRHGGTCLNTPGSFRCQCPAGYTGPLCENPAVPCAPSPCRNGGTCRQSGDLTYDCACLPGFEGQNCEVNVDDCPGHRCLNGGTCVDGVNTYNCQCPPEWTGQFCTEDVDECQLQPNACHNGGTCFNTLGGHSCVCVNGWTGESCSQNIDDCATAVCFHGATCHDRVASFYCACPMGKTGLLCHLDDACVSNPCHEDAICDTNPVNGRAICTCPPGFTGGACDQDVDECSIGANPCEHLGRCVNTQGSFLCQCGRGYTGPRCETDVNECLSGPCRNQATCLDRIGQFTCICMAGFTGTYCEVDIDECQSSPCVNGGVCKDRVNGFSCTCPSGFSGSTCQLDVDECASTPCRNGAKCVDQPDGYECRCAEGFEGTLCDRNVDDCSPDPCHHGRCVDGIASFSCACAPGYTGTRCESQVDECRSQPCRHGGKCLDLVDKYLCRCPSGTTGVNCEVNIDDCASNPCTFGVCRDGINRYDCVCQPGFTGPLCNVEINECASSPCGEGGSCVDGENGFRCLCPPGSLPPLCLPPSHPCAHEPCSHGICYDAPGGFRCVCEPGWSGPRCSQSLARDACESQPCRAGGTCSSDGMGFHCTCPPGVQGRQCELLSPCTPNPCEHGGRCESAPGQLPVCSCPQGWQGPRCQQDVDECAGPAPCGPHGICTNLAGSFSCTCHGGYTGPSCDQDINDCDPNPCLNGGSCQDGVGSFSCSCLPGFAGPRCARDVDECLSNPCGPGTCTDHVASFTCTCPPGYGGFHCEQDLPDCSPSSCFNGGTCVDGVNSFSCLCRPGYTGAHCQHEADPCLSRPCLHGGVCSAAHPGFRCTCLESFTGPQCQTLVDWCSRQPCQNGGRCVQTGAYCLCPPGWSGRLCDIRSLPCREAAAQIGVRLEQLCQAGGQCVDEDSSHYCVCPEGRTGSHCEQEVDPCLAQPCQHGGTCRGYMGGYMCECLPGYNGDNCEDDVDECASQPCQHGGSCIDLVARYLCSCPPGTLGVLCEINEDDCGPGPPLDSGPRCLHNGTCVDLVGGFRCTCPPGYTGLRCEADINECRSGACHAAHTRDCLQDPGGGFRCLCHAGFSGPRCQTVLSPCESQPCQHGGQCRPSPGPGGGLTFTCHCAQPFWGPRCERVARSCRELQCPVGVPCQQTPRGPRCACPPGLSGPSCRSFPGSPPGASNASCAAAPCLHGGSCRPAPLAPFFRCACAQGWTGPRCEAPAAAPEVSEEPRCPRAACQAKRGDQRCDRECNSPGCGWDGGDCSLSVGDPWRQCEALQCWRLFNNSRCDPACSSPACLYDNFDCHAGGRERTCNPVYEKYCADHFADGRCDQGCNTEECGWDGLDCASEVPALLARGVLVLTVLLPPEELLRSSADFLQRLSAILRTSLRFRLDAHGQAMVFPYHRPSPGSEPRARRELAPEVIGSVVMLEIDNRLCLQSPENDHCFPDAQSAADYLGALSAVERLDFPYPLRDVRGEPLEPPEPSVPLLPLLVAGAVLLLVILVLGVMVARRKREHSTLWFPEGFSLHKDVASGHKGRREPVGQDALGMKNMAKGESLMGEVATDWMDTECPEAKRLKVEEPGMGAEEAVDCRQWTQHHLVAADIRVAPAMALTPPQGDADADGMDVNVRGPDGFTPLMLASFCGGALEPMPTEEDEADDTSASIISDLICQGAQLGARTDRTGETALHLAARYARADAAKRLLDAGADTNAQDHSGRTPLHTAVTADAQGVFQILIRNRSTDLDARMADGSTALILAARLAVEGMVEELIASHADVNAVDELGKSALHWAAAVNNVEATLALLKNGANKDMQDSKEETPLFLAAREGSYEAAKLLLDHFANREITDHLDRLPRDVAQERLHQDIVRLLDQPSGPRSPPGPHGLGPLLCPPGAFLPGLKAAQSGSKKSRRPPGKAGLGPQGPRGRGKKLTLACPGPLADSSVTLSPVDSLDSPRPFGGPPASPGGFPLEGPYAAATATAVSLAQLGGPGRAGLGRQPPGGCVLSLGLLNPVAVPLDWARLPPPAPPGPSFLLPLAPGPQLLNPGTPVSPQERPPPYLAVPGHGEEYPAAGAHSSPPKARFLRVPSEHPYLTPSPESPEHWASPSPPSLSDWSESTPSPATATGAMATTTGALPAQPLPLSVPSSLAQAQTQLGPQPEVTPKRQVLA
Dickkopf-related protein 1 (Homo sapiens), sequence (O94907 whole entry, looked up): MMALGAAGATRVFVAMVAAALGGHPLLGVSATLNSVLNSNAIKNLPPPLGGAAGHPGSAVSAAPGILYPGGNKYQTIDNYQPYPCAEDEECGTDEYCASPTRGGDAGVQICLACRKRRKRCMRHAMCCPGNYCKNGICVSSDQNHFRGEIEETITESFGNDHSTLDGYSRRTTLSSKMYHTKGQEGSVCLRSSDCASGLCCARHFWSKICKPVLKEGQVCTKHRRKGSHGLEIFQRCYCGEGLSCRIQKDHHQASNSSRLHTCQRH
Torsin-1A-interacting protein 2 (Homo sapiens), sequence (Q8NFQ8 whole entry, looked up): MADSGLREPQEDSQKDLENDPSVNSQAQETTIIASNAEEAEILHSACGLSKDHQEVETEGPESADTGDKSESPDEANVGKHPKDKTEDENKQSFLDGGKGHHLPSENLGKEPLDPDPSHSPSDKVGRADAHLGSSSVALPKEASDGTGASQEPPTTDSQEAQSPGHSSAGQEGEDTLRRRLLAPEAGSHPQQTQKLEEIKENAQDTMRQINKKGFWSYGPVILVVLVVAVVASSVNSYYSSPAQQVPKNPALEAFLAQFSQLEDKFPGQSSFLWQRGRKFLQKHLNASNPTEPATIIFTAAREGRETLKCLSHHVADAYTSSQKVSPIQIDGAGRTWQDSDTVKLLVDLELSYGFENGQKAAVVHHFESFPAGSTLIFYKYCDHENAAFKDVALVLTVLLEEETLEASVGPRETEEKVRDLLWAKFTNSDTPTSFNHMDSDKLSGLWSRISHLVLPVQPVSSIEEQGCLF

Take `C=CCC(OC(C)=O)[C@@H]1[C@@H](N(Cc2cc3ccccc3o2)C(=O)c2ccc(C)cc2)c2cc(OCCCO)ccc2N1C(=O)Cc1ccc2ccccc2c1` (stereo not given in full): the composite z-score in [1] is -0.208; in assay [5], 0.0257; in assay [7] it was 0.18; in [8], 1.81; in assay [9], -0.725; in assay [10], -0.094. For the same compound, the composite z-score in assay [11] is -0.45; in assay [12], 0.258; in assay [13], 0.43; in assay [15], -0.204; in [16], -0.822; in [17], -0.0197. The composite z-score was -0.32 in assay [18], 0.182 in assay [19] and 1.2 in assay [20]. For the same compound, the z-score in assay [2] was 0.627 (inactive); in assay [3], -0.423 (inactive); in assay [4], 0.469 (inactive); in [6], 2.18 (inactive); in assay [14], -0.793 (inactive).
In the case of `COC(=O)[C@@]1(Cc2ccccc2)[C@H]2c3cc(C(=O)N4CCCC4)n(C[C@H](O)CO)c3C[C@H]2CN1C(=O)c1ccccc1`, the composite z-score in [1] is -0.956; in assay [5], 3.45; in assay [7], 0.127; in assay [8] it was 0.334; in assay [9], 0.873; in assay [10], 0.08. Also, the composite z-score was 1.06 in assay [11]; 0.571 in assay [12]; 1.01 in [13]; -0.209 in assay [15]; -0.0288 in assay [16]; -0.455 in [17]. In addition, the composite z-score is 0.0783 in [18], -1.11 in assay [19] and 0.956 in assay [20]. Further, the z-score in [2] was 0.43 (inactive); in assay [3], 1.74 (inactive); in assay [4] it was -0.167 (inactive); in [6] it was -0.436 (inactive); in assay [14] it was 0.797 (inactive).
Consider `C=CCN1C(=O)[C@@]2(O[C@@H](CCO)[C@H]([Si](C)(C)c3ccc(OC)cc3)[C@H]2C)c2cc(N3C(=O)c4ccccc4Oc4ccccc43)ccc21`, for which the composite z-score in assay [1] was 0.0455; in [5], 1.65; in assay [7], -0.0665; in [8], 0.514; in [9], 0.612; in [10] it was -0.135. Besides, the composite z-score in [11] was 1.07; in assay [12], -0.0987; in [13] it was 0.0272; in assay [15], 0.916; in assay [16], -0.229; in assay [17], -0.262. For the same compound, the composite z-score is -0.0233 in [18], 0.0911 in assay [19] and 0.0761 in assay [20]. Also, the z-score was 1.34 (inactive) in assay [2]; 0.237 (inactive) in assay [3]; 9.42 (active) in [4]; 2.15 (inactive) in [6]; -3.3 (inactive) in assay [14].
Turning to `C=C(C(=O)CC[C@H](OC(C)=O)c1cccc(OCCO)c1)C(C)C`, the composite z-score was 0.385 in assay [1]; 0.355 in assay [5]; -0.121 in assay [7]; -0.621 in [8]; -0.594 in assay [9]; -0.113 in assay [10]. Also, the composite z-score in assay [11] was -0.382; in [12], -0.352; in [13], -0.115; in assay [15], -0.924; in [16] it was -1.24; in assay [17], -1.31. In addition, the composite z-score was -0.835 in assay [18], -1.07 in assay [19] and 0.0244 in assay [20]. For the same compound, the z-score in assay [2] was 0.574 (inactive); in assay [3], -0.299 (inactive); in [4], -0.0905 (inactive); in assay [6] it was 1.04 (inactive); in [14], 0.143 (inactive).
As to `C=CCOC(=O)[C@H]1[C@@H]2C(=O)O[C@@H](c3ccccc3)[C@@H](c3ccccc3)N2[C@@H](c2ccc(OCCOC(=O)[C@H]3C[C@H]4C(=O)N[C@@H](Cc5ccccc5)C(=O)N4[C@H]3c3ccc(O)cc3)cc2)[C@]12C(=O)Nc1ccc(I)cc12`, the composite z-score in [1] is 1.55; in [5], 2.39; in [7] it was -0.0267; in [8], 1.69; in assay [9], 1.05; in assay [10] it was -0.118. Moreover, the composite z-score was 1.34 in assay [11]; -0.188 in assay [12]; -0.485 in [13]; 1.26 in assay [15]; 0.98 in assay [16]; 0.625 in assay [17]. For the same compound, the composite z-score was 1.46 in assay [18], 1.27 in assay [19] and 0.0385 in assay [20]. The z-score in assay [2] was 0.827 (inactive); in assay [3], 1.36 (inactive); in assay [4], 3.95 (inactive); in assay [6] it was -0.305 (inactive); in assay [14], 0.354 (inactive).
